According to paper PMC7826789 (International Journal of Molecular Sciences, 2021):

How the values were obtained:
YSK1 = test system: T1, YSK1; conditions: Compound Concentration (nM):1000
T1 construct: gene STK25

YSK4 = test system: T2, YSK4; conditions: Compound Concentration (nM):1000
T2 construct: gene MAP3K19

ZAK = conditions: Compound Concentration (nM):1000
ZAP70 = conditions: Compound Concentration (nM):1000
p38-alpha = test system: T3, p38-alpha; conditions: Compound Concentration (nM):1000
T3 construct: gene MAPK14

p38-beta = test system: T4, p38-beta; conditions: Compound Concentration (nM):1000
T4 construct: gene MAPK11

p38-delta = test system: T5, p38-delta; conditions: Compound Concentration (nM):1000
T5 construct: gene MAPK13

p38-gamma = test system: T6, p38-gamma; conditions: Compound Concentration (nM):1000
T6 construct: gene MAPK12
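For Percent Control in this document: KINOMEscan scanMAX binding as percent activity remaining versus control; lower means stronger binding.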

SMILES	Percent Control (YSK1) [%]	Percent Control (YSK4) [%]	Percent Control (ZAK) [%]	Percent Control (ZAP70) [%]	Percent Control (p38-alpha) [%]	Percent Control (p38-beta) [%]	Percent Control (p38-delta) [%]	Percent Control (p38-gamma) [%]	Kinases covered (ABL1)	Kinases covered (ACK1)
COc1ccccc1-c1cc(/C=C2\C(=O)Nc3ncc(Br)cc32)cc(Br)c1O [GW442130X]	99	98	100	100	100	92	67	57		
CCc1ccc(Oc2nccc(-c3c(-c4ccc(F)cc4)ncn3C3CCNCC3)n2)cc1 [SB-242719]	100	94	84	98	0.1	3	100	100		
Cl.O=C(O[C@H]1CN[C@H](C#Cc2cc3ncnc(Nc4ccc5c(cnn5Cc5ccccc5)c4)c3s2)C1)N1CCOCC1 [GSK200398A]	79	83	82	89	100	100	100	100		
O=C(NCCO)c1cccc(-c2cc(Nc3ccc(OC(F)(F)F)cc3)ncn2)c1 [GNF-5]									ABL1	
NS(=O)(=O)c1ccc(N/N=C2\C(=O)Nc3ccc(-c4cnco4)cc32)cc1 [GW276655]	59	1.9	80	88	100	100	99	66		
CC(C)COC(=O)c1ccc2c(c1)/C(=C/Nc1ccc(S(N)(=O)=O)cc1)C(=O)N2 [GW416981X]	65	11	100	100	100	100	100	100		
CN(C)c1cc2c(Nc3ccc4c(cnn4Cc4ccccc4)c3)ncnc2cn1 [GW282974X]	83	90	90	83	100	100	99	100		
COc1cc(N2CCN(C(C)C)CC2)ccc1Nc1nc(Nc2ccc(F)cc2C(=O)NC[C@@H](O)CO)c2cc[nH]c2n1 [GSK1392956A]	89	34	93	86	100	100	100	91		
COC(=O)Nc1nc2ccc(Oc3ccc(NC(=O)Nc4cc(C(F)(F)F)ccc4F)cc3)cc2s1.Cl [GW693917A]	100	12	6.8	82	18	10	96	46		
COc1cc(C=NNc2ncnc3c2cnn3-c2ccccc2)ccc1O [GW513184X]	97	3.1	48	99	100	88	88	97		
CNS(=O)(=O)c1ccc(N(C)C)c(Nc2ncnc3cc(OC)c(OC)cc23)c1 [GSK114]										ACK1
NS(=O)(=O)c1ccc(Nc2ncc(-c3ccccc3)o2)cc1 [GW572399X]	54	30	100	100	100	100	100	100		
CN1C(=O)c2ccccc2N(C)c2nc(Nc3cnn(C4CCNCC4)c3)ncc21 [XMD-17-51]									ABL1	
CN1CCN(C(=O)c2ccc(NC(=O)Nc3ccc(N(C)c4ccnc(Nc5ccc(CS(C)(=O)=O)cc5)n4)cc3)cc2)CC1.Cl [GW830263A]	83	0	86	65	83	100	100	100		
COc1cc(/C=N/Nc2ncnc3[nH]ncc23)ccc1O [GW578748X]	70	3.2	59	76	100	100	100	69		
CCS(=O)(=O)c1ccc(OC)c(Nc2ncc(-c3cccc(F)c3)o2)c1 [GW621970X]	79	90	82	86	100	100	100	100		
COc1ccc(COc2ccc(Cc3cnc(N)nc3N)cc2OC)cc1 [GW632580X]	100	91	87	97	100	100	85	89		
Cl.O=C(Nc1ccc(Oc2ccc3[nH]c(NC(=O)c4ccco4)nc3c2)cc1)Nc1cc(C(F)(F)F)ccc1F [GW683134A]	70	13	3.2	100	97	37	100	82		
COc1cc2ncn(-c3cc(O[C@H](C)c4ccccc4Cl)c(C(N)=O)s3)c2cc1OC [GSK237701A]	78	5.6	100	93	100	100	100	100		
Cl.O=C(Nc1ccc(Oc2ccc3[nH]c(NC(=O)c4ccccc4)nc3c2)cc1)Nc1cc(C(F)(F)F)ccc1F [GW709042A]	78	69	6.9	94	98	52	100	82		
Cc1cc(O)cc(C)c1/C=C/c1cncc(C(N)=O)c1 [GW435821X]	95	84	87	96	100	100	100	100		
COc1cc2ncnc(Nc3ccc4c(cnn4Cc4ccccc4)c3)c2cc1OC.Cl [GW282449A]	89	98	100	100	100	100	100	100		

SMILES	Percent Control (YSK1) [%]	Percent Control (YSK4) [%]	Percent Control (ZAK) [%]	Percent Control (ZAP70) [%]	Percent Control (p38-alpha) [%]	Percent Control (p38-beta) [%]	Percent Control (p38-delta) [%]	Percent Control (p38-gamma) [%]	Kinases covered (ABL1)	Kinases covered (ACK1)
Cl.O=S1CCN(Cc2ccc(-c3ccc4ncnc(Nc5ccc(OCc6ccccc6)c(F)c5)c4c3)o2)CC1 [GW576924A]	81	100	100	100	100	100	100	99		
CCS(=O)(=O)c1ccc(OC)c(Nc2ncc(-c3cccc(OC)c3)o2)c1 [GW580509X]	81	96	100	100	100	100	100	100		
NS(=O)(=O)c1ccc(N/N=C2\C(=O)Nc3ccc(C(=O)NCCc4c[nH]cn4)cc32)cc1 [GW300660X]	84	3.7	96	79	100	100	100	84		
COc1cccc(-c2c[nH]c3c(N/N=C/c4ccncc4)ncnc23)c1 [GW814408X]	65	0.7	17	89	100	100	100	100		
COc1ccc2[nH]c3c4[nH]c5ccc(OC)cc5c4c4c(c3c2c1)C(=O)NC4=O [GW296115X]	89	0	100	76	87	100	86	70		
C[C@@H](Oc1cc(-n2cnc3ccc(OC4CCN(C)CC4)cc32)sc1C(N)=O)c1ccccc1Cl [GSK579289A]	74	32	69	93	100	76	100	81		
CC1=C(C(=O)Nc2ccc3[nH]ncc3c2)C(c2ccc(Cl)c(Cl)c2)CC(=O)N1 (centres unmarked) [GSK299115A]	67	64	100	100	100	100	100	100		
COc1ccc2c(-c3ccnc(Nc4cccc(OC(F)(F)F)c4)n3)cnn2n1 [GW810372X]	85	39	69	86	100	100	100	77		
NS(=O)(=O)c1ccc(N/N=C2\C(=O)Nc3ccc(Cl)cc32)cc1 [GW280670X]	80	31	100	100	100	100	100	100		
COc1ccc2cc(-c3c(-c4ccncc4)nc(-c4ccc(S(C)(=O)=O)cc4C)n3C)ccc2c1 [SB-633825]	100	66	89	84	100	79	83	100		
CCn1c(-c2nonc2N)nc2c(C#CC(C)(C)O)nc(OCCNC)cc21.Cl [GSK949675]	89	0	100	100	100	94	100	84		
CC1=C(C(=O)Nc2ccc3[nH]ncc3c2)C(c2ccc3ccccc3c2)CC(=O)N1 (centres unmarked) [GSK270822A]	68	75	92	99	100	100	94	100		
COc1cccc(-n2ncc3c(N/N=C/c4ccncc4)ncnc32)c1 [GW784752X]	90	21	39	98	100	100	100	100		
Cl.c1ccc(Cc2nc3ccc(Nc4ncnc5ccccc45)cc3[nH]2)cc1 [GR269666A]	87	100	100	90	100	100	100	100		
CN(C)CCNC(=O)Nc1ccc(N(C)c2ccnc(Nc3ccc(CS(C)(=O)=O)cc3)n2)cc1.Cl [GW830900A]	100	12	100	90	99	100	99	100		
Nc1ncnc2occ(-c3ccc(NC(=O)Nc4cc(C(F)(F)F)ccc4F)cc3)c12 [GW770249X]	70	0.1	46	86	85	57	4.8	18		
C/C(Nc1ccc(S(N)(=O)=O)cc1)=C1/C(=O)Nc2ccccc21 [GW335962X]	55	14	100	94	100	100	100	73		
NS(=O)(=O)c1ccc(N/N=C2\C(=O)Nc3ccc(C(=O)NCc4ccncc4)cc32)cc1 [GW300657X]	76	2.4	100	85	100	100	100	42		
O=C(Nc1n[nH]c2nc(-c3ccc(O)cc3)c(Br)cc12)C1CC1 [SB-725317]	79	4.3	100	100	100	74	100	81		
COc1cc(C)c(N(C)C(=O)CN(C)C)cc1Nc1nc(Nc2cccc(F)c2C(N)=O)c2cc[nH]c2n1 [GSK2219385]	100	51	90	81	97	100	100	56		
O=C1Nc2ccc(C(=O)c3ccco3)cc2C1=Cc1cc(Cl)c(O)c(Cl)c1 [GW406108X]	85	20	100	100	93	100	100	44		
